Holding throughout (design): scale not given: direction of the effect not stated beside the values
Experiment [1] has as its target AMP-activated protein kinase, AMPK (Homo sapiens) (UniProt P54646+O43741+P54619+Q9UGJ0+Q9Y478+Q13131+Q9UGI9). Kind of experiment: AMP-dependent Kinase enzyme assay. An in vitro enzyme assay that detects ADP turnover that is directly proportional to AMPK activity. This uses naive AMPK that is activated during the assay with MK-8722. The conditions noted are these: 30 µM. The experiment is classed as functional.

Experiment [2] concerns the target Protein translocase subunit SecA (Escherichia coli (strain K12)) (UniProt P10408). The experiment in a line: Assay to Identify E. coli SecA ATPase Inhibitors. In kind it is functional. The conditions noted are these: 30 µM.
Experiment [3] concerns the target T1, Ubiquitin-activating enzyme e1, putative (Leishmania donovani (strain BPK282A1)) (UniProt E9BSI1).
T1 sequence (whole entry): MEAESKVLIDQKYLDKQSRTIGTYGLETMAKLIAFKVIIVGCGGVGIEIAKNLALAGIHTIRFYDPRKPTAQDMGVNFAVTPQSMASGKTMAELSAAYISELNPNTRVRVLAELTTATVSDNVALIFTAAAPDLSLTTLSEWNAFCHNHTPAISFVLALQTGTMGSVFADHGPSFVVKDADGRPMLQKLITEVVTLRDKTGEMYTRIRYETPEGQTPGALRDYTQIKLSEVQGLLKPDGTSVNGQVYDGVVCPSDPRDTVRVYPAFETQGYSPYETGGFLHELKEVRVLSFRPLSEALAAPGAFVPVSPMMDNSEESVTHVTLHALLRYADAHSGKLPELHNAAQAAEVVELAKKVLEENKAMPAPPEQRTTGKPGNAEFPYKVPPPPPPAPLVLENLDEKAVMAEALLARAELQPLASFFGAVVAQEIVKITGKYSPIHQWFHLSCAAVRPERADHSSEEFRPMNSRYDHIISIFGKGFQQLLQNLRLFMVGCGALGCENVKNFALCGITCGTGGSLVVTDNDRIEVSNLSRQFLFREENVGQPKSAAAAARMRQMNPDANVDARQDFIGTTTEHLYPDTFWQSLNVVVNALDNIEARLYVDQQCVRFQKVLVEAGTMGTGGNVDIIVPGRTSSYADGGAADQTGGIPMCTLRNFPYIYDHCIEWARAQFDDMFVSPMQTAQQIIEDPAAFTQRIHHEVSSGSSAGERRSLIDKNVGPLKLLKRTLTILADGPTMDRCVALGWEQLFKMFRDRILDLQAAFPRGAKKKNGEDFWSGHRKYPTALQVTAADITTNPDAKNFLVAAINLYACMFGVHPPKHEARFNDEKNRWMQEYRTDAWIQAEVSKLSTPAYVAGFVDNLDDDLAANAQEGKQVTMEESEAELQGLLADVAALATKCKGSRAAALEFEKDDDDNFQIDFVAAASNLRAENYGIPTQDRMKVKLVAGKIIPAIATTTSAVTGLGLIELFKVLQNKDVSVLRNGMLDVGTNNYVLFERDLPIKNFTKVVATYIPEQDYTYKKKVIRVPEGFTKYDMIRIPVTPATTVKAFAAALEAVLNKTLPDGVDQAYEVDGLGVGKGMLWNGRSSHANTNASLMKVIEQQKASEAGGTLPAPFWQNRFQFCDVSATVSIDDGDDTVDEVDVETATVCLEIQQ
The experiment in a line: Leishmania donovani Ubiquitin Activating Enzyme (LdE1). In kind it is functional. The conditions noted are these: 30 µM.

The target in experiment [4] is Sialic acid-binding Ig-like lectin 9 (Homo sapiens) (UniProt Q9Y336). The experiment in a line: Hs-Siglec9 ALPHAscreen SOP 20170721. The conditions noted are these: 10 µM. A general note: In Alpha technology, singlet oxygen from a donor bead excites a nearby acceptor bead.
For a further experiment, the system named is Trypanosoma cruzi. The experiment in a line: Trypanosoma cruzi phosphomannomutase and mannose-1-phosphate guanylyltransferase assay. In kind it is functional. The settings on record: 10 µM.
The target of experiment [5] is T2, Arginase-2, mitochondrial (Homo sapiens) (UniProt P78540).
T2 sequence (whole entry): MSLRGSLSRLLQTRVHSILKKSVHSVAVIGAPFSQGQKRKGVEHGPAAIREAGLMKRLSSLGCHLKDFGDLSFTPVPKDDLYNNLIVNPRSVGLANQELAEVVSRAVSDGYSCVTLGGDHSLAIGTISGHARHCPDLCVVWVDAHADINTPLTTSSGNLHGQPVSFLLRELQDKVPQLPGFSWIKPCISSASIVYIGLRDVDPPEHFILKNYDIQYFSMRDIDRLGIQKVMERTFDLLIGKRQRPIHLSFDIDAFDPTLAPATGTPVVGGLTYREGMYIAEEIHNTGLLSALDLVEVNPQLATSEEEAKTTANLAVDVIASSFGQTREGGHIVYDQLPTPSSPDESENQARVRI
The experiment in a line: in vitro enzyme assay to detect the production of urea directly proportional to the activity of Arginase II. Further: in the data most compounds retested in dose-response had high values. In kind it is functional. The conditions noted are these: 33.3 µM.

For experiment [6], the target named is T3, Proteasome subunit beta (Trypanosoma cruzi) (UniProt O96673).
T3 sequence (whole entry): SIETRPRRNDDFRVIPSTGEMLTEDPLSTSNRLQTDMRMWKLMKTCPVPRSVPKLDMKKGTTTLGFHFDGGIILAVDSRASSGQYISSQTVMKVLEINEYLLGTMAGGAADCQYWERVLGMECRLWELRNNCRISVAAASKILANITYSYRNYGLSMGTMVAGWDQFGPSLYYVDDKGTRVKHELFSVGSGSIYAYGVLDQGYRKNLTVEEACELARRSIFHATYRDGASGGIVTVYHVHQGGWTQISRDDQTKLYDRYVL
Kind of experiment: Trypanosoma cruzi proteasome chymotrypsin-like activity (TcProtChymo) assay. Further: in the data most compounds retested in dose-response had high values. The experiment is classed as functional. The settings on record: 9.37 µM.

For the next experiment, the species on record is Homo sapiens. The experiment in a line: To identify inhibition of the IFN signalling (Jak-Stat) pathway via expression of an eGFP reporter gene under the control of an IFN-stimulated response element (ISRE) containing MxA promoter. In kind it is functional. The conditions noted are these: 30 µM. Background: Reporter assays use an easily measured gene product as a stand-in for the process of interest.

The target in experiment [7] is T4, Tyrosyl-tRNA synthetase, putative (Trypanosoma cruzi (strain CL Brener)) (UniProt Q4DSP6).
T4 sequence (whole entry): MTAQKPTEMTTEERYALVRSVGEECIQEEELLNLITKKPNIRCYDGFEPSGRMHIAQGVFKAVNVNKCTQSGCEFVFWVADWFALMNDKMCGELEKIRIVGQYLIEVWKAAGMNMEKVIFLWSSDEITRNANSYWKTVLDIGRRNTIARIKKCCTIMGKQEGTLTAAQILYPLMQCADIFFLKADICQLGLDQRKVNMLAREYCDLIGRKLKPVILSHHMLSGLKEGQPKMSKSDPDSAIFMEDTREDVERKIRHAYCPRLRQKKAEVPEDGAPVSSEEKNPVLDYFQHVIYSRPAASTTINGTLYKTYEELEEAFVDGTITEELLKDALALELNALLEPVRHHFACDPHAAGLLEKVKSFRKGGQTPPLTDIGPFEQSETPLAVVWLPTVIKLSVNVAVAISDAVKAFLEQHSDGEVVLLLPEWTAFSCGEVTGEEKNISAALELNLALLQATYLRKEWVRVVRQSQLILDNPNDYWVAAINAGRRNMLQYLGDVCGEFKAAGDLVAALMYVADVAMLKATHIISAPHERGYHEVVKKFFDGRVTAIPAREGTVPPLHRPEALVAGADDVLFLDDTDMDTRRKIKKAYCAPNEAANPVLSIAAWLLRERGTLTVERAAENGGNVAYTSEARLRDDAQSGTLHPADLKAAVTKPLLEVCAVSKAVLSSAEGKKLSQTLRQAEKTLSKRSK
Kind of experiment: Trypanosoma cruzi tyrosyl tRNA synthetase (TcYRS) _High Tyrosine SOP. Further: in the data most compounds retested in dose-response had high values. In kind it is functional. The conditions noted are these: 30 µM.

Experiment [8] deals with T4, Tyrosyl-tRNA synthetase, putative (Trypanosoma cruzi (strain CL Brener)). Kind of experiment: Trypanosoma cruzi tyrosyl tRNA synthetase (TcYRS) SOP. The conditions noted are these: 30 µM. In kind it is functional.
Experiment [9] deals with Chromo domain-containing protein 1 (Saccharomyces cerevisiae (strain ATCC 204508 / S288c) (Baker's yeast)) (UniProt P32657). The experiment in a line: ScCHD-1 Enzyme Inhibition Assay. Further: in the data most compounds retested in dose-response had high values. In kind it is functional. The settings on record: 30 µM.

Drawing on ChEMBL document CHEMBL3988442, “University of Dundee, Small-Polar-MMV Screening Library” (2021), this text covers Percent Effect for 11 compounds.

For some assays here: Results with a measured potency or affinity are listed apart.

Sialic acid-binding Ig-like lectin 9 (Homo sapiens), sequence (Q9Y336 whole entry): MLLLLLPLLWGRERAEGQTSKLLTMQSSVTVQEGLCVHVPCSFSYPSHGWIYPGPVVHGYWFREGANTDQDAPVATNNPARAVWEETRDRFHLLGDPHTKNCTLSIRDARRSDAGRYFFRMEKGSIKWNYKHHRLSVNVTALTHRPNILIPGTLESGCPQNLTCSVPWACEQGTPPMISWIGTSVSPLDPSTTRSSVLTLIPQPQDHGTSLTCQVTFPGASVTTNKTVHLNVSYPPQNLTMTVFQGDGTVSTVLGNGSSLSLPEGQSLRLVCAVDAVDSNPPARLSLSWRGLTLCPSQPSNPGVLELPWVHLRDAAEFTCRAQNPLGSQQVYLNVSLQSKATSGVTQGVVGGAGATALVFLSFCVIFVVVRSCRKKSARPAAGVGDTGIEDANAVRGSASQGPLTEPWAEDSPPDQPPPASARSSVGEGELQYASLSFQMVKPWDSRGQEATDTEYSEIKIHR
Protein translocase subunit SecA (Escherichia coli (strain K12)), sequence (P10408 whole entry): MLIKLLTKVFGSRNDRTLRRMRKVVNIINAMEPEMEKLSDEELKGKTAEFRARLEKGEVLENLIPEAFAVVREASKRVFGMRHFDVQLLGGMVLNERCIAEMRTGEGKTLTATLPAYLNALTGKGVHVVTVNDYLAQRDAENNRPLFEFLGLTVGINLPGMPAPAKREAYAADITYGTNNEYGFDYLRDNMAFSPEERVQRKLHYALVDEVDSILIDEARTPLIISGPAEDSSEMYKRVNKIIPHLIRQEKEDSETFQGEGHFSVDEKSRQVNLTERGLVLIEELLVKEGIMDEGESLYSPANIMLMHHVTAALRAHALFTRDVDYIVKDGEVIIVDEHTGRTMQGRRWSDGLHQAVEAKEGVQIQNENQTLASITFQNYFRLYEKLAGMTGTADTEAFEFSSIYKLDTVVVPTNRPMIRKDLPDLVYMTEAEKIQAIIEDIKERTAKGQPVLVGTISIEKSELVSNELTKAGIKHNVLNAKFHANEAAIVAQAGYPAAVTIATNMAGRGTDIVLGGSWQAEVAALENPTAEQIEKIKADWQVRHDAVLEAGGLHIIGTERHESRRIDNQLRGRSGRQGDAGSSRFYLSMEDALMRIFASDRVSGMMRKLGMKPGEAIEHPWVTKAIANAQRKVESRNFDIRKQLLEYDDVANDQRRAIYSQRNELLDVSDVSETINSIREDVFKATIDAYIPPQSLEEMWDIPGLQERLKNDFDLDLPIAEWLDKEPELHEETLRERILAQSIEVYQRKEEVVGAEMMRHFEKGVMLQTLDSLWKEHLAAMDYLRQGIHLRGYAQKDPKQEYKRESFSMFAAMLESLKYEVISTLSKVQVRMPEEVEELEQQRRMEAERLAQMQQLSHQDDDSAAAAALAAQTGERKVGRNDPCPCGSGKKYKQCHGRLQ
Chromo domain-containing protein 1 (Saccharomyces cerevisiae (strain ATCC 204508 / S288c) (Baker's yeast)), sequence (P32657 whole entry, the tested form may be a part): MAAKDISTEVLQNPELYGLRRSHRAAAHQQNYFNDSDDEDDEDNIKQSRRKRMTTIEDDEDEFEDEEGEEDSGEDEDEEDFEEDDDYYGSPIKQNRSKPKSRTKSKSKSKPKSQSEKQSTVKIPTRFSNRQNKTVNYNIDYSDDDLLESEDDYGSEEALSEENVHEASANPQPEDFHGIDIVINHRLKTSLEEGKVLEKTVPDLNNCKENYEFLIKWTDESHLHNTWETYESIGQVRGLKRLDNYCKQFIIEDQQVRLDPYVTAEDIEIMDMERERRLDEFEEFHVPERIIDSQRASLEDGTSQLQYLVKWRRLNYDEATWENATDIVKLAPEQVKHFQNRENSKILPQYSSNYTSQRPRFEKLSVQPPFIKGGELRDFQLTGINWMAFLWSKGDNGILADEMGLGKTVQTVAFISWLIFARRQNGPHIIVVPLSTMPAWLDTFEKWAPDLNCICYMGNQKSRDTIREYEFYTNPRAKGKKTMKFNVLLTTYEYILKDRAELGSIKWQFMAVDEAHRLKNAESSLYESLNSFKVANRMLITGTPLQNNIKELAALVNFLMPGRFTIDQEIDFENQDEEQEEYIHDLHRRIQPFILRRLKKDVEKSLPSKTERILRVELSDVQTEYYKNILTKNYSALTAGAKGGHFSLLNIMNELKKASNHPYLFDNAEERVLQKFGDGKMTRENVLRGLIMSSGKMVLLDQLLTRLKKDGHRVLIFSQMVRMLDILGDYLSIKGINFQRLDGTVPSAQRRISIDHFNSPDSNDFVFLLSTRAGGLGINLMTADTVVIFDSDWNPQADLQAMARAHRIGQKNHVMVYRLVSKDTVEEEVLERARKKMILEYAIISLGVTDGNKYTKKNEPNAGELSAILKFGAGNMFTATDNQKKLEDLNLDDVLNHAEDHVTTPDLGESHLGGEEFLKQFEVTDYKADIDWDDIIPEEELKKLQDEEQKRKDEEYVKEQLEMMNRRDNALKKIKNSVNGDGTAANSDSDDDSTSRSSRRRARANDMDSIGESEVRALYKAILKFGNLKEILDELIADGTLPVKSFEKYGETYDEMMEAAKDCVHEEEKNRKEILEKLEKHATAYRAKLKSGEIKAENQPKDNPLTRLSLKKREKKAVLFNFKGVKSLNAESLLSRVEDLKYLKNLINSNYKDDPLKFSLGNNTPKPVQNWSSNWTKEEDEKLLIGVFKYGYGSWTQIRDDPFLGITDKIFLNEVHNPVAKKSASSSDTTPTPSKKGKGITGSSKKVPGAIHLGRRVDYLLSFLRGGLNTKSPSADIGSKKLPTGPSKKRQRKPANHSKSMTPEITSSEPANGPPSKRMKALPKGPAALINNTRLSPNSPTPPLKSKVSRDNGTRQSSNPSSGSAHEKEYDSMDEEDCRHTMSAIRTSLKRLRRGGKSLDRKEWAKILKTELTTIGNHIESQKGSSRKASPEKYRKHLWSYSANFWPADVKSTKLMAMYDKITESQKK

Consider `CCc1c(C)nn(CCN2CC3(CCOC3)CCC2=O)c1C` (stereo not given), for which the Percent Effect in experiment [1] is -3.55%.
For `COc1cccc(COCC(=O)N2CCCC(n3ccnc3C)C2)c1` (stereo not given), the Percent Effect in experiment [2] was -2.06%; in experiment [3], -5.13%; in experiment [4] it was -2.52%; in the experiment on Trypanosoma cruzi, 4.6%; in [5] it was 4.92%; in experiment [6], -4.35%. Moreover, the Percent Effect is 19.1% in the experiment listed under Homo sapiens, -3.35% in experiment [7], 1.21% in [8] and 2.95% in experiment [9].
On to `CCc1nnc(C(C)N2CCC(NC(=O)C3CCCCC3)CC2)o1` (stereo not given), for which the Percent Effect in experiment [1] was 2.87%.
For the compound `CCc1nccn1-c1cncc(C2CCCN2Cc2cccnc2)n1` (stereo not given), the Percent Effect was -0.52% in [2]; 9.33% in [3]; 4.5% in experiment [4]; 1.38% with Trypanosoma cruzi; 0.443% in experiment [5]; 13.3% in [6]. Besides, the Percent Effect is -9.84% in the experiment listed under Homo sapiens, 6.35% in experiment [7], 20% in experiment [8] and -22.2% in experiment [9].
Consider `Cc1cc(=O)n2nc(Oc3cccc(I)c3)sc2n1`, for which, in experiment [1], the Percent Effect is -1.18%.
On the same count and under the same terms, under `CCc1n[nH]c(C(=O)N2CCC3(CCCN(CCOC)C3=O)C2)c1C` (stereo not given) stands 6.73%.
Regarding `c1ccc(-c2nc(CN3CCc4c(ncn4C4CC4)C3)cs2)cc1`, the Percent Effect in [2] is -0.517%; in experiment [3] it was 5.2%; in experiment [4], -12.1%; with Trypanosoma cruzi, -0.933%; in experiment [5], -7.99%; in experiment [6] it was 16%. The Percent Effect in the experiment filed under Homo sapiens is 28.5%; in experiment [7], 12.8%; in experiment [8] it was 18.8%; in experiment [9], -8.68%.
As to `CCc1nc(C2CCCN2C(=O)c2ccoc2C)no1` (stereo not given), the Percent Effect in experiment [2] was 2.59%; in experiment [3], -2.56%; in experiment [4] it was 10.5%; in the experiment with Trypanosoma cruzi it was 0.469%; in [5] it was 5.74%; in experiment [6] it was 2.3%. Besides, the Percent Effect in the experiment filed under Homo sapiens is 17.4%; in experiment [7], -0.478%; in [8], -18.1%; in experiment [9], 0.101%.
Consider `O=C(Cn1c(=O)nc2n1C(=O)N(c1ccccc1)C2)Nc1ccccc1`, for which the Percent Effect in experiment [2] was -6.94%; in experiment [3], 16.2%; in [4], 9.15%; in the experiment on Trypanosoma cruzi, 2.23%; in experiment [5], 24.8%; in experiment [6], 23.6%. In addition, the Percent Effect came out at 5.58% in the experiment listed under Homo sapiens, 6.92% in experiment [7], 14.6% in experiment [8] and 75.6% in [9].
`CN(Cc1ccccc1)C(=O)c1nc(S(C)(=O)=O)n2ccccc12`: the Percent Effect in [2] was -7.02%; in experiment [3], -92.3%; in [4] it was -5.33%; with Trypanosoma cruzi it was 9.67%; in experiment [5], -1.23%; in experiment [6] it was 1.96%. Moreover, the Percent Effect in the experiment listed under Homo sapiens is 5.84%; in [7], 1.44%; in experiment [8] it was 13.2%; in experiment [9], -7.37%.
With `CN(Cc1nncn1C)C(=O)c1cc(COc2ccccc2)[nH]n1`, the Percent Effect in experiment [1] is -7.68%.
